We go through 40 compounds from PubChem BioAssay AID1347142 (National Center for Advancing Translational Sciences (NCATS), 2019).

Inconclusive results are not listed. Active and inactive are the calls of the source. The call rests on the fitted dose curve; in most records, active means well fitted inhibition curve with a large enough effect; inconclusive means small, poorly fitted or top-dose-only effect; inactive means no such curve, though single readings can be large or run the other way.
Further: nearly all actives have a fitted effect of over 80% in size.
Potency means the concentration at half of the fitted maximal effect.

N-terminal Xaa-Pro-Lys N-methyltransferase 1 (Homo sapiens), sequence (Q9BV86 whole entry, looked up): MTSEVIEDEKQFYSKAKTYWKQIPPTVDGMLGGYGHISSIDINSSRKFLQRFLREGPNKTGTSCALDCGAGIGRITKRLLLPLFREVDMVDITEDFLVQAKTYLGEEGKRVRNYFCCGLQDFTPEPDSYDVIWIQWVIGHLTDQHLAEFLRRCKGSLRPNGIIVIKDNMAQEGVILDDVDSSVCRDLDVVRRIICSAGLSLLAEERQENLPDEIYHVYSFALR

This experiment concerns the target N-terminal Xaa-Pro-Lys N-methyltransferase 1 (Homo sapiens) (UniProt Q9BV86). Kind of experiment: qHTS Assay for Inhibitors of N-terminal methyltransferase 1 (NTMT1): ThioGlo3 Assay Confirmatory Screen, Round 1. The conditions noted are these: NTMT1 SAHH-coupled ThioGlo3 fluorescence, 30 min; series mostly up to 56.8 µM. An excerpt: Assay Submitter (PI): Rong Huang Ph.D, Purdue University, West Lafayette, IN 47907 The N-terminal methytransferase 1 is the first methyltransferase that methylates protein alpha-N-amines and plays an important role in regulating cell mitosis, chromatin interactions and DNA repair. It is observed to be over-expressed in various cancer patient tissues like malignant melanoma and colorectal cancer tissues. Knockdown of NTMT1 in cancer cells causes cell mitotic defects and enhances sensitivity to DNA damaging chemotherapeutics. […] These critical cellular processes in which NTMT1 is implicated, coupled with emerging links to cellular dysfunction, strengthen the inference that NTMT1 is a compelling novel anticancer target. Progress have been made in understanding the molecular properties of NTMT1 and the biological consequences of protein alpha-N-terminal methylation, but there are no specific small molecule probes available for NTMT1 to fully characterize its MTase activity. To address this unmet need, a panel of assay is created and established to enable quantitative high-throughput screening (qHTS) for novel, potent, and selective small molecule NTMT1 inhibitors. Two orthogonal qHTS that use different reagents (ThioGlo vs. MTaseGlo) are developed for primary robotic screening against the NCATS chemical library of more than 400,000 small molecules. Identified inhibitors are reacquired, validated, and further characterized. […] Early Translation Branch (ETB) National Center for Advancing Translational Sciences (NCATS) National Institute of Health (NIH)
Materials: NTMT1 enzyme, substrate SPKRIA, control peptide RCC1-6 is provided by the Huang laboratory. ThioGlo3 Assay: In brief, 125nM NTMT1 enzyme was dispensed into a 1536-well assay plate with Aurora Discovery BioRAPTR Flying Reagent Dispenser (FRD, Beckton-Dickenson). Compounds (at various concentration) or 1uM RCC1-6 (SPKRIA) control were transferred to the assay plate using the Kalypsys 1536-pintool apparatus. After 1 min of room temperature incubation, 1uL of substrate (100uM SAM, 10uM SAHH, 15uM ThioGlo3) was added to the wells bringing the final assay volume to 4uL. Initial (background) fluorescence readout (EX: 340nm, EM: 450nm) was then detected using the PerkinElmer ViewLux microplate imager and a final fluorescence readout was taken after 30 min of room temperature incubation. The data was normalized to the background fluorescence.
(In general: In qHTS, concentration-response curves come from the screen itself.)
On to `Nc1ncnc2c1ncn2[C@@H]1O[C@H](C[C@@H](N)CC[C@H](N)C(=O)O)[C@@H](O)[C@H]1O`, for which the Potency result was “inactive”. For `COc1cc2c(NC3CCN(C)CC3)nc(N3CCN(C)CC3)nc2cc1OCCOCCN(C)C`, the Potency is 21.5 µM (active). For `COc1cc2c(NC3CCN(C(C)C)CC3)nc(N3CCCN(C(C)C)CC3)nc2cc1OCCCN1CCCCC1` the value was 24.1 µM (active). As for `COc1cc2c(NC3CCN(C(C)C)CC3)nc(N3CCCCCC3)nc2cc1OCCCN1CCCC1`, the Potency was 21.5 µM (active). Consider `COc1cc2c(NC3CCN(C(C)C)CC3)nc(N3CCCN(C4CCCCC4)CC3)nc2cc1OCCCN1CCCC1`, for which the Potency was 24.1 µM (active).

With `Nc1ncnc2c1[nH]c(=O)n2C1OC(CO)C(O)C1O` (stereo not given), the Potency entry is “inactive”. As to `Nc1ncnc2c1ncn2[C@@H]1O[C@H](COP(=O)(O)OP(=O)(O)OP(=O)(O)OP(=O)(O)OC[C@@H]2O[C@H](n3cnc4c(N)ncnc43)[C@@H](O)C2O)C(O)[C@H]1O` (stereo not given in full), the Potency result is “inactive”. Consider `COc1cc2c(NC3CCN(C)CC3)nc(N3CCCN(C)CC3)nc2cc1OCC1CCNCC1`, for which the Potency was 24.1 µM (active). In the case of `COc1cc2c(NC3CCN(C)CC3)nc(N3CCCN(C)CC3)nc2cc1OCCOCCN(C)C`, the Potency is 24.1 µM (active). Regarding `O=C(Nc1ncnc2c1ncn2[C@@H]1O[C@@H]2COP(=O)(O)O[C@H]2[C@H]1O)c1ccccc1`, the Potency result was “inactive”.

On to `CSc1nc(N)c2ncn([C@@H]3O[C@H](COP(=O)(O)OP(=O)(O)OP(=O)(O)O)[C@@H](O)[C@H]3O)c2n1`, for which the Potency entry is “inactive”. As for `CCCC(=O)Nc1ncnc2c1ncn2[C@@H]1O[C@@H]2COP(=O)(O)O[C@H]2[C@H]1OC(=O)CCC`, the Potency result is “inactive”. For the compound `COc1cc2c(NC3CCN(C)CC3)nc(N3CCCCC3)nc2cc1OCCOCCN1CCCC1`, the Potency was 27.1 µM (active).

Regarding `COc1cc2c(NC3CCN(C(C)C)CC3)nc(N3CCCN(C(C)C)CC3)nc2cc1OCCOCCN(C)C`, the Potency was 24.1 µM (active). Consider `Nc1ncnc2c1ncn2[C@H]1O[C@@H](CSCC[C@@H](N)C(=O)O)[C@H](O)[C@@H]1O`, for which the Potency entry was “inactive”. Consider `N#Cc1ccc(COC[C@H]2O[C@@H](n3c(NCc4ccc(Cl)c(Cl)c4)nc4c(N)ncnc43)[C@@H](O)[C@@H]2O)cc1`, for which the Potency entry is “inactive”. As to `Nc1ncnc2c1[nH]c(=S)n2C1OC(CO)C(O)C1O` (stereo not given), the Potency is 17.1 µM (active).

For the compound `Nc1nc(=S)c2ncn([C@@H]3O[C@H](CO)[C@@H](O)[C@H]3O)c2[nH]1`, the Potency is 18.8 µM (active). Consider `C[C@H](Cc1ccccc1)Nc1ncnc2c1ncn2[C@@H]1O[C@H](CO)[C@@H](O)[C@H]1O`, for which the Potency entry was “inactive”. Consider `COc1cc2c(NC3CCN(C)CC3)nc(N3CCCN(C)CC3)nc2cc1OCCCC(C)C`, for which the Potency was 24.1 µM (active). In the case of `COc1cc2c(NC3CCN(C(C)C)CC3)nc(N3CCCN(C)CC3)nc2cc1OCCCN1CCCC1`, the Potency was 24.1 µM (active).

As to `COc1cc2nc(N3CCCN(C)CC3)nc(NC(C)C)c2cc1OC`, the Potency is 24.1 µM (active). Regarding `COc1cc2nc(N3CCN(C)CC3)nc(NC3CC3)c2cc1OC`, the Potency was 27.1 µM (active).

On to `Nc1ncnc2c1ncn2[C@@H]1O[C@H](COP(=O)(O)O)[C@@H](O)[C@H]1O`, for which the Potency entry was “inactive”.

With `Nc1ncnc2c1nc(Cl)n2[C@@H]1O[C@H](CO)[C@@H](O)[C@@H]1O`, the Potency entry was “inactive”.

`CO[C@@H]1[C@@H]2OP(=O)(O)OC[C@H]2O[C@H]1n1c(Sc2ccc(Cl)cc2)nc2c(N)ncnc21`: the Potency entry was “inactive”.

Consider `Cn1cnc2c(ncn2[C@@H]2O[C@H](CO)[C@@H](O)[C@H]2O)c1=N`, for which the Potency entry is “inactive”. For `CCN(CC)c1nc(NC2CCN(C)CC2)c2cc(OC)c(OC)cc2n1` the value was 27.1 µM (active). `CCN(CC)CCCOc1cc2nc(N3CCCN(C)CC3)nc(NC3CCN(C)CC3)c2cc1OC`: the Potency is 24.1 µM (active). Turning to `Nc1ncnc2c1ncn2C1OC(COP(=O)(O)O)C(O)C1O` (stereo not given), the Potency entry was “inactive”. For the compound `CCN1CCCN(c2nc(NC3CCN(C(C)C)CC3)c3cc(OC)c(OCCCN4CCCC4)cc3n2)CC1`, the Potency is 24.1 µM (active). The same measure for `Nc1ncnc2c1ncn2[C@@H]1O[C@H](COP(=O)(O)OP(=O)(O)O)[C@@H](O)[C@H]1O`: “inactive”; for `COc1cc2c(NC3CCN(C)CC3)nc(N3CCCN(C)CC3)nc2cc1O`: 24.1 µM (active); for `COc1cc2c(NC3CCN(CC4CCCCC4)CC3)nc(N3CCCN(C)CC3)nc2cc1OCCOCCN(C)C`: 24.1 µM (active). In the case of `OCC1OC(n2cnc3c(NO)ncnc32)C(O)C1O` (stereo not given), the Potency was 3.83 µM (active). As for `COc1cc2nc(N3CCCCC3)nc(NC(C)C)c2cc1OC`, the Potency was 24.1 µM (active). On to `Nc1ncnc2c1ncn2[C@H]1C[C@H](O)[C@@H](CO)O1`, for which the Potency result is “inactive”. For the compound `Nc1ncnc2c1ncn2[C@@H]1O[C@H](COP(=O)(O)OP(=O)(O)CP(=O)(O)O)[C@@H](O)[C@H]1O`, the Potency entry is “inactive”.

On to `CNC(=O)[C@H]1O[C@@H](n2cnc3c(NCc4ccc(N)cc4)ncnc32)[C@H](O)[C@@H]1O`, for which the Potency entry is “inactive”. `Nc1ncnc2c1ncn2C1O[C@H](COP(=O)(O)O)[C@@H](O)[C@H]1O` (stereo not given in full): the Potency entry is “inactive”.
